Laboratory results taken from PubChem BioAssay AID624078 (Southern Research Specialized Biocontainment Screening …, 2012).
Potency and affinity values are given separately. Activity calls are given as the source filed them. Entries that show only a call come without a potency. The rule behind the calls is not given here.

Assay: BHK-21 cell cytotoxicity, cytotoxicity control for flavivirus guanylyltransferase probe project, secondary screen (AID 624078)

In the case of `Cn1c(=O)c2[nH]c(-c3ccccc3)c(O)c2n(C)c1=O`, the outcome is reported as “inactive”.
